Hits are enriched below; roughly 2.3% of the tested compounds scored in any of these assays.
GLD-1 RNA inh: GLD-1/TGE RNA complex disruptors, primary screen, biochemical, fluorescence polarization. Female germline-specific tumor suppressor gld-1 (Caenorhabditis elegans), Q17339. purified GLD-1 + fluorescein TGE RNA. inhibition, % at 5.96 µM. 320,000 tested, 0.44% active;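 active means percent inhibition above a per-plate cutoff, the plate mean of test compounds plus 3 SD, cut at about 30% in these data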
Target sequence (Q17339 whole entry, looked up): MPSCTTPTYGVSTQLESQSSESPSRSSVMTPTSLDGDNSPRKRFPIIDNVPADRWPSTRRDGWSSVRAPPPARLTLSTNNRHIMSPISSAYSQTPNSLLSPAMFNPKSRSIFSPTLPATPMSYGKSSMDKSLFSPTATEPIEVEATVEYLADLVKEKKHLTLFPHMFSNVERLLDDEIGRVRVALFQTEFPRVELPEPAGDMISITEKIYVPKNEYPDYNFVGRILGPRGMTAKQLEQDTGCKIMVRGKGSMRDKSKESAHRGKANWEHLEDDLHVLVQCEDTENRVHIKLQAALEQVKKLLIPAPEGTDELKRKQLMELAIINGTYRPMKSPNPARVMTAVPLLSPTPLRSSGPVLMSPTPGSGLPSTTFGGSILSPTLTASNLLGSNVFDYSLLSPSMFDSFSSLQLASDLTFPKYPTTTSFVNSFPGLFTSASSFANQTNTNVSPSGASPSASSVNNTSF
MCL1-BIM inh: inhibitors of MCL1 binding to BIM-BH3, primary screen, biochemical, fluorescence polarization. Induced myeloid leukemia cell differentiation protein Mcl-1 (Homo sapiens), Q07820. inhibition, % at 10.9 µM. 320,000 tested, 0.68% active. GST-MCL1 / FITC-Bim-BH3 fluorescence polarization;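 active means inhibition above the mean inhibition of all tested compounds plus 3 SD, set per campaign, cut at about 40% in these data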;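 further: higher means more loss of mP so more displacement of Bim peptide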
BCLXL inh: inhibitors of human Bcl-xL, primary screen, biochemical, fluorescence polarization, HTS; Bcl-2-like protein 1 (Homo sapiens), Q07817; GST-Bcl-xL / FITC-Bim BH3 peptide fluorescence polarization; inhibition, % at 10.9 µM; 320,000 tested, 0.7% active; AID 2129, 2009;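 active means inhibition above the mean of all tested compounds plus 3 SD, cutoff set per campaign, cut at about 30% in these data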;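 further: inhibitors lower millipolarization by displacing the labeled peptide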
Mcl1-Noxa inh: Mcl-1/Noxa binding inhibitors, primary screen, biochemical, TR-FRET, 1536-well; TR-FRET Mcl-1/Noxa peptide binding, 2 h; inhibition, % at 21.7 µM; 220,000 tested, 1.5% active;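 active means compounds that cut the protein-peptide binding signal by more than 50% relative to plate controls in a single-dose test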;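 further: His-tagged Mcl-1 with rhodamine Noxa BH3 peptide and terbium anti-His antibody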
Mcl-1 Bim block: inhibitors of Bim peptide binding to Mcl-1, primary screen, biochemical, bead-based flow cytometry, multiplex; 190,000 tested, 0.1% active; Bim peptide-Mcl-1 binding; inhibition, % at 10 µM; Induced myeloid leukemia cell differentiation protein Mcl-1 (Homo sapiens), Q07820; in the data active means inhibition above about 40%
Mcl1 Bid PPI: Mcl-1/Bid binding inhibitors, primary screen, biochemical, TR-FRET, 1536-well; Induced myeloid leukemia cell differentiation protein Mcl-1 (Homo sapiens), Q07820; TR-FRET Mcl-1/Bid-Dy647 peptide binding; inhibition, % at 21.7 µM; 220,000 tested, 0.97% active;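 active means compounds that cut the binding signal by more than half at the single screening dose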;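 further: His-tagged Mcl-1 with europium anti-His antibody binding Bid BH3 peptide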
Large screens that a line does not name were inactive.

Cc1ccc(S(=O)(=O)NC(CC(C)C)C(=O)NCC(C)(C)N2CCOCC2)cc1 (centres undefined)	none (no result: Mcl1-Noxa inh, Mcl-1 Bim block, Mcl1 Bid PPI)
Cc1ccc2oc(C(=O)NCC3CCOCC3)c(C)c2c1	none (no result: Mcl1-Noxa inh, Mcl-1 Bim block, Mcl1 Bid PPI)
Cc1nn(-c2ccc(N3CCOCC3)nn2)c(C)c1CCC(=O)N1CCN(C)CC1	none (no result: Mcl1-Noxa inh, Mcl-1 Bim block, Mcl1 Bid PPI)
Cc1ccc(CNC(=O)c2cnc3ccccc3n2)cc1	none (no result: Mcl1-Noxa inh, Mcl-1 Bim block, Mcl1 Bid PPI)
CCN(C(=O)COc1ccc(F)cc1Br)c1c(N)n(Cc2ccccc2)c(=O)[nH]c1=O	none (no result: Mcl1-Noxa inh, Mcl-1 Bim block, Mcl1 Bid PPI)
Cc1nccn1CC(O)COC1CCCCC1 (centres undefined)	Mcl1 Bid PPI 62.1
Cc1ccc(C(=O)NCc2ccccn2)cc1S(=O)(=O)N1CCCCC1	none (no result: Mcl1-Noxa inh, Mcl-1 Bim block, Mcl1 Bid PPI)
CCN(CC)CCC(=O)Nc1cccc2c1C(=O)c1ccccc1C2=O	BCLXL inh 36.3 (no result: Mcl-1 Bim block)
Cc1nc(NC(=O)c2cccc(-c3cc4ccccc4oc3=O)c2)ccc1Br	Mcl1 Bid PPI 57.8
COc1ccc(C=C(c2nc3ccccc3s2)c2nc3ccccc3s2)cc1O	GLD-1 RNA inh 31.6
Cc1ccc(OCCN2CCN(CC(O)Cn3c4ccccc4c4ccccc43)CC2)cc1 (centres undefined)	Mcl1 Bid PPI 65.7
COc1ccc(C)cc1NC(=O)C1CCN(S(=O)(=O)c2cccs2)CC1	none (no result: Mcl1-Noxa inh, Mcl-1 Bim block, Mcl1 Bid PPI)
Cc1ccc2c(CC(=O)OCc3cc(=O)n4c(n3)sc3ccccc34)coc2c1	none
COc1ccc(O)c(C(=O)c2cc(SCC(=O)O)c3nc4sc5c(c4c(=O)n3c2)CCCC5)c1	Mcl1-Noxa inh 108 (no result: Mcl-1 Bim block)
CC(C)c1ccc(NS(=O)(=O)c2ccc(Cl)nc2)cc1	Mcl1 Bid PPI 55
CCOC(=O)c1sc2nc3c(SCC(=O)O)cc(C(=O)c4cc(F)ccc4O)cn3c(=O)c2c1C	Mcl1-Noxa inh 86
Cc1ccc(OC(C)C(=O)N(C)c2ccccc2)c([N+](=O)[O-])n1 (centres undefined)	none (no result: Mcl1-Noxa inh, Mcl-1 Bim block, Mcl1 Bid PPI)
O=C1NC2(CCCCCC2)C(=O)N1Cc1ccccc1	none (no result: Mcl1-Noxa inh, Mcl-1 Bim block, Mcl1 Bid PPI)
CCN(c1ccc(F)cc1)S(=O)(=O)c1ccc2[nH]cc(C(=O)NCCCN3CCOCC3)c(=O)c2c1	none
COc1ccc(NC(=O)Nc2c(O)ccc3ccccc23)cc1	BCLXL inh 30.3 (no result: Mcl1-Noxa inh, Mcl-1 Bim block, Mcl1 Bid PPI)
O=C(O)CSc1cc(C(=O)c2ccccc2O)cn2c(=O)c3c(-c4ccccc4)csc3nc12	Mcl1-Noxa inh 86
O=C(Nc1ccc(N2CCOCC2)cc1)c1cc2ccccc2o1	none
O=C(NNC(=O)c1sc2ccccc2c1Cl)Nc1ccc(Cl)cc1	none
O=C1/C(=C/c2ccc(O)c([N+](=O)[O-])c2)SC(=S)N1Cc1ccccc1	Mcl1-Noxa inh 56.4
CC1(c2ccccc2)CC(C)(C)N2C(=O)C3(C(C#N)=C(N)Oc4cc(O)ccc43)c3cccc1c32 (centres undefined)	Mcl1 Bid PPI 61
C[C@@H]1O[C@@H](Oc2c(-c3ccc(O)c(O)c3)oc3cc(O)cc(O)c3c2=O)[C@H](O)[C@H](O)[C@H]1O	none (no result: MCL1-BIM inh, BCLXL inh, Mcl1-Noxa inh, Mcl-1 Bim block, Mcl1 Bid PPI)
CC(Oc1ccccc1F)C(=O)NCCN1CCCCC1 (centres undefined)	Mcl1 Bid PPI 59.2
Cc1ccc(S(=O)(=O)N2CCOC23CCN(C(=O)c2ccccc2Br)CC3)cc1	none (no result: Mcl1-Noxa inh, Mcl-1 Bim block, Mcl1 Bid PPI)
CCO[C@@H]1OC(C(=O)N2CCN(Cc3ccccc3)CC2)=C[C@H](C2CC2)[C@H]1CCCO	Mcl1 Bid PPI 86.7
C[C@@H]1O[C@@H](Oc2c(-c3cc(O)c(O)c(O)c3)oc3cc(O)cc(O)c3c2=O)[C@H](O)[C@H](O)[C@H]1O	Mcl1-Noxa inh 54
NS(=O)(=O)c1ccc(CCNC(=O)c2ccccc2Cc2ccccc2)cc1	none (no result: Mcl1-Noxa inh, Mcl-1 Bim block, Mcl1 Bid PPI)
O=C(CNc1ccc2ccccc2c1)N/N=C/C=C/c1cccc([N+](=O)[O-])c1	Mcl1-Noxa inh 76.9
CNc1ccc(Br)cc(C(=O)/C=C/c2ccc(OC)cc2OC)c1=O	Mcl1-Noxa inh 76
O=C(OCC(=O)N1CCCc2ccccc21)c1ccc(S(=O)(=O)C(F)F)cc1	none (no result: Mcl1-Noxa inh, Mcl-1 Bim block, Mcl1 Bid PPI)
CCCn1c(N)c(N(CCOC)C(=O)c2cc(C)cc(C)c2)c(=O)[nH]c1=O	none (no result: Mcl1-Noxa inh, Mcl-1 Bim block, Mcl1 Bid PPI)
Nc1cccc(C2=Nc3cccc4cccc(c34)N2)c1	Mcl1-Noxa inh 74
COc1ccc2oc(-c3ccc(NC(=O)c4ccc(N5CCOCC5)c([N+](=O)[O-])c4)cc3)nc2c1	Mcl1-Noxa inh 54.9
CCOc1ccc(CNC(=S)N/N=C/c2cccnc2)cc1	none
COc1ccc(-c2nnc(Nc3nc4c(OC)cccc4s3)o2)c(OC)c1	none
CC(NC(=O)COc1ccccc1Cl)c1ccccc1 (centres undefined)	none (no result: Mcl1-Noxa inh, Mcl-1 Bim block, Mcl1 Bid PPI)
